About 3,000 (0.83%) of roughly 360,000 compounds were called active. Shown is part of a subset that was picked to be rich in actives. Values without a mark were called inactive. Cut-off read from the data, not from the text of the source: active = inhibition above about 50%; inactive = the rest.
molecular target: DNA (cytosine-5)-methyltransferase 1 (Homo sapiens) (UniProt P26358); test: inhibition of DNA methyltransferase DNMT1 – biochemical, molecular beacon, fluorescence, HinP1I cleavage, uHTS, primary screen (AID 588458); conditions: at 10 µM, active compounds read high
Sequence (P26358 504-1616 limits assumed): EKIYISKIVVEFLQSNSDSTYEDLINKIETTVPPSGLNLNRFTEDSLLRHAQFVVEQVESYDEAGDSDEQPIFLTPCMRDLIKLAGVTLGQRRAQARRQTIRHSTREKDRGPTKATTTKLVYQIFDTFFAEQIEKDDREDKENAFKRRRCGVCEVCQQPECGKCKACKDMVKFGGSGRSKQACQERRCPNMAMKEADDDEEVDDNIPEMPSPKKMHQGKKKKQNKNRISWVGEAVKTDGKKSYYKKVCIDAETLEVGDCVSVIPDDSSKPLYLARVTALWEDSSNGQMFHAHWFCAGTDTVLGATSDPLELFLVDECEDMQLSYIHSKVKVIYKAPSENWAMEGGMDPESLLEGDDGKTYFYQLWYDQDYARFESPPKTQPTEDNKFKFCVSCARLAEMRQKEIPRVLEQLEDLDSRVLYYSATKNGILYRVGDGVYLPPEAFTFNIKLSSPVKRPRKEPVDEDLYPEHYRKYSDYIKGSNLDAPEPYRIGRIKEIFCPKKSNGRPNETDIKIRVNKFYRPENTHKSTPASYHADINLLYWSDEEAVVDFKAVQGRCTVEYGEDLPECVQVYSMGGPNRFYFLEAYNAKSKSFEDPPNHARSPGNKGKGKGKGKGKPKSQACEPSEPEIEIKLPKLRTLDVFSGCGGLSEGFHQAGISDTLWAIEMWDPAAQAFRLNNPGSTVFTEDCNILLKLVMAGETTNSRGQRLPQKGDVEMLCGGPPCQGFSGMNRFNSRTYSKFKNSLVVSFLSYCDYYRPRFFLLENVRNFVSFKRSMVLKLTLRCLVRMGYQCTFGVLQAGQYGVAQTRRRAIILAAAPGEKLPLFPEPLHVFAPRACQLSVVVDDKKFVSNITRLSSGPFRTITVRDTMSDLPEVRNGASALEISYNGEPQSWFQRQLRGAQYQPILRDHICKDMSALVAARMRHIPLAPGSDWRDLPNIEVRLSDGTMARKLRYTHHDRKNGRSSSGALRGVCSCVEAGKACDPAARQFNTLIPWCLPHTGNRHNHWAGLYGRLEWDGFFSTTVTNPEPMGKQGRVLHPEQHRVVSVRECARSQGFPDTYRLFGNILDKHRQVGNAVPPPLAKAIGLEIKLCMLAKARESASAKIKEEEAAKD

SMILES | inhibition (reported as % activation of signal)
COc1ccc(NS(=O)(=O)c2ccc(C)c(C(=O)N(C)Cc3ccc(OC)cc3OC)c2)cc1 | -0.59%
CO/N=C/c1ccc(N2CCN(C(=O)c3cccc(Cl)c3)CC2)c([N+](=O)[O-])c1 | -5.17%
O=C(COC(=O)CCc1c[nH]c2ccccc12)Nc1cccc(Cl)c1 | -4.28%
O=S(=O)(Nc1nccs1)c1ccc2c(c1)OCCO2 | 0.9%
Cc1noc(C)c1COC(=O)COc1ccc(-c2ccccc2)cc1 | -6.7%
COc1ccc(/C=C/C(=O)OCC(=O)N2CCN(S(=O)(=O)c3ccc(C)cc3C)CC2)cc1OC | -0.56%
Cc1ccc2oc(=O)c3cnn(CC(=O)N4CCN(c5ccccn5)CC4)c3c2c1 | 2.52%
COc1ccc(Cn2cccc(NC(=O)Nc3ccc(C#N)cc3)c2=O)cc1 | 3.12%
COCCCC1CCN(C(=O)C2CCC(=O)N(C3CCCCCC3)C2)CC1 (stereo not drawn) | -2.02%
CCOC(=O)c1sc(=NC(=O)/C=C/c2cccs2)n(C)c1C | 10.1%
Cc1ccc(C(=O)NNC(=O)c2cc3cc4ccccc4nc3s2)cc1 | 54.4% (active)
O=C(Nc1cccc(F)c1)c1coc(=O)c(Br)c1 | -1.29%
O=C(c1ccc(CS(=O)(=O)c2ccccc2)o1)N1CCN(c2ccccc2)CC1 | 84.6% (active)
O=C(CCC1CCCC1)N=C1SC2CS(=O)(=O)CC2N1Cc1ccccc1 (stereo not drawn) | 14.4%
CCOc1ccc(NC(=O)c2ccc(NC(=O)COC(=O)c3ccc(NC(=O)CC#N)cc3)cc2)cc1 | 61.4% (active)
COc1ccc(NC(=O)CN(C)C(=O)/C=C/c2cn(Cc3ccccc3)nc2-c2cccnc2)cc1 | 2.58%
CNc1cc(-c2c(OC)cccc2OC)ncn1 | 5.78%
CCOc1ccccc1/C=c1\sc2nc(-c3ccco3)nn2c1=O | 93.3% (active)
c1ccc2cc3c(NCCN4CCOCC4)ccnc3cc2c1 | 54.4% (active)
CN(C(=O)COC(=O)Cc1ccccc1[N+](=O)[O-])C1CCS(=O)(=O)C1 (stereo not drawn) | 2.42%

SMILES | inhibition (reported as % activation of signal)
CCOC(=O)C1(Cc2ccc(Cl)cc2)CCN(C(=O)C2=NNC(=O)CC2)CC1 | -1.13%
CC(Oc1ccccc1)C(=O)Nc1oc(-c2ccco2)c(-c2ccco2)c1C#N (stereo not drawn) | 63.1% (active)
Cc1ccc(-c2nn(-c3ccccc3)cc2/C=C2\SC(=S)N(CCCCCC(=O)O)C2=O)o1 | 87.9% (active)
O=C(COC(=O)/C=C/c1cn(-c2ccccc2)nc1-c1cccnc1)Nc1ccc(Cl)cc1Cl | 56% (active)
CC(=O)c1ccc(Nc2nc(C(N)c3ccccc3Cl)cs2)cc1 (stereo not drawn) | -17.7%
CCc1cc(CNC(=O)CC2C(=O)NCCN2Cc2ccccc2C(F)(F)F)on1 (stereo not drawn) | -2.03%
N#Cc1ccccc1NC(=O)c1ccc2c(c1)OCO2 | 2.15%
O=C(NCCc1cccc(F)c1)C1CC(O)CN1C(=O)Nc1ccccc1 (stereo not drawn) | 7.51%
COC(=O)c1ccccc1NC(=O)C1(S(=O)(=O)c2ccc(Cl)cc2)CC1 | -0.08%
Cc1ccc2cc(C)c(N3CCC(C)CC3)nc2c1 | 80.8% (active)
N/C(=N\S(=O)(=O)c1cc(C(F)(F)F)cc(C(F)(F)F)c1)c1cccs1 | 3.6%
COC(=O)CCCCC1=CCC2C(=O)C=C(O)C2C1 (stereo not drawn) | 92.7% (active)
CSc1ncccc1C(=O)Nc1ccc(C)cn1 | -0.42%
Nc1nc(NCc2ccccc2)n(-c2ccccc2)n1 | -0.22%
CC(C)N(C(=O)CSc1nnc(NC2CC2)s1)c1ccccc1 | -1.85%
CCCNC(=O)c1cnc(-c2ccccc2)nc1-c1ccccc1 | 0.2%
Cc1ccc2cc(C)c(N3CCN(c4ccc(F)cc4)CC3)nc2c1 | 2.96%
CCOC(=O)C1CCCN(C(=O)CSc2nnc3nc(C)cc(C)n23)C1 (stereo not drawn) | 0.98%
CC(C)NC(=O)NC(=O)COC(=O)c1ccc(NC(=O)CC#N)cc1 | -1.52%
CC1C(c2ccccc2)=[N+]([O-])C2(CCCC2)N1O (stereo not drawn) | 1.84%

SMILES | inhibition (reported as % activation of signal)
O=C1C(Cl)=C(Oc2ccccc2)C(=O)c2ccccc21 | 78.2% (active)
CC(=O)N1CCN(C(=O)c2cc(-c3ccc(C)o3)nc3ccccc23)CC1 | 1.05%
Cc1cc(C(=O)N2CCCC2(C)C(=O)O)c(C)o1 (stereo not drawn) | 8.96%
O=C(Nc1nccs1)C1CCN(S(=O)(=O)c2ccc(Cl)c(C(F)(F)F)c2)CC1 | -0.42%
CN=C1C=C/C(=N/N=c2\ccn(O)cc2C)C=C1C | -3.81%
Cc1cc(=O)oc2cc(OCC(=O)Nc3nnc(C4CC4)s3)ccc12 | -3.06%
CCC1(C)Cc2c(sc3[nH]c(=S)n(Cc4ccccc4)c(=O)c23)CO1 (stereo not drawn) | -3.04%
C=CCN1CCN(C(=O)CCCc2ccccc2)CC1 | 0.85%
OC[C@H]1O[C@@H](c2nc(-c3nc(-c4ccc(F)cc4)no3)cs2)[C@H](O)[C@@H](O)[C@H]1O | 0.63%
C/C(=N\Nc1ccccc1)c1cccs1 | -15%
O=C1N[C@@H](Cc2ccccc2)C(=O)N2[C@@H]3N(S(=O)(=O)c4ccc(F)cc4)c4ccccc4[C@]3(Br)C[C@@H]12 | -4.71%
CCCCNC(=O)CCn1c(=O)c2ccccc2n(Cc2cc(C)ccc2C)c1=O | 55.4% (active)
Cc1ccc(SCC(=O)NC(=O)NCc2ccco2)c(C)c1 | 48.3%
COC(=O)Nc1nc2ccc(Sc3ccccc3)cc2[nH]1 | 23.1%
O=C(CCN1CCc2ccccc2C(O)(c2ccccc2)C1)c1ccc2c(c1)OCCO2 (stereo not drawn) | -2.82%
CN(C)/C=C(/C(=O)c1ccccc1)S(=O)(=O)c1ccc(Cl)cc1 | -1.72%
COc1cc(/C=N/N=C(\N)c2nonc2N)cc(OC)c1OC | -0.45%
CCN1CCN(c2ccc(S(=O)(=O)N3CCCCC3)cc2NC(=O)c2cccc(NC(C)=O)c2)CC1 | -6.35%
